# According to ChEMBL document CHEMBL4513216, “Probing the Open Global Health Chemical Diversity Library for Multistage-Active Starting Points for Next-Generation Antimalarials” (ACS Infect Dis, 2020):
# Screen size: about 68,000 compounds; about 2,700 (4%) showed an effect of 50% or more. The full list was thinned out, with strong results kept by preference.
# Tested on: Plasmodium berghei
# Assay: Screen against P. berghei liver stage (PbLuc), transformed with Luciferase, at 2uM
# Type: functional, HepG2
# Settings: tested at 2 uM
row,Structure (SMILES),INHIBITION
1,COc1cccc([C@H]2CN(C(=O)c3ccccc3)[C@@H]3CCCN[C@H]23)c1,34.48%
2,Cc1cncc(C2CCCN(C(=O)c3c[nH]c(=O)[nH]c3=O)C2)n1 (stereo not given),50.72%
3,O=C1CCCN1Cc1nnc2n1CCN(Cc1ccoc1)CC2,-11.91%
4,CS(=O)(=O)CCNC1CCCN(Cc2noc(C3CC3)n2)C1 (stereo not given),33.52%
5,O=C(NCc1cc[nH]n1)N1CCN(c2ccccc2Cl)CC1,-56.99%
6,c1coc(CN2CCO[C@@]3(CCC[C@@H]3COCc3nccs3)C2)c1,54.25%
7,CN(CCCOc1ccccc1)Cc1nccn1C,-27.01%
8,CCS(=O)(=O)CCN(CC1CCCO1)C1CCCC1 (stereo not given),-19.27%
9,CCCC(=O)N1CCOC2(COCCN(CC(=O)NC)C2)C1 (stereo not given),43.03%
10,Cc1cc(C(=O)NCCCn2nccc2C2CC2)c(=O)[nH]c1C,49.45%
11,CC(C)(O)CSCCNC(=O)c1cc(F)ccc1F,35.56%
12,Cc1ccccc1CSCCn1nc2ccccn2c1=O,6.3%
13,Cc1cc(NC(=O)CN2CCN(c3nccs3)C(C)C2)no1 (stereo not given),-2.82%
14,CS(=O)(=O)CCN(CC1CCCO1)C1CCCC1 (stereo not given),56.53%
15,CCOC(=O)[C@]12CCCN(Cc3cccs3)C[C@H]1CN(C(C)=O)C2,-12.74%
16,CC(=O)NCCCSC1CCN(c2c(F)cccc2F)C1=O (stereo not given),41.07%
17,O=C(c1cc2cc(I)ccc2[nH]1)N1CCC(Nc2cccnn2)CC1,39.72%
18,O=C(c1cccc(-n2cccn2)c1)N1CCCOC(CN2CCCC2)C1 (stereo not given),33.9%
19,CCOC(=O)COC1CCN(C(C)=O)CC(=O)N(C)c2ccccc21 (stereo not given),19.99%
20,Cn1nc(C2CC2)c2c1NC(=O)CC2c1cc(CN2CCCC2)cs1 (stereo not given),73.26%
21,Cn1cnc(S(=O)(=O)NCCN2CCCCCC2=O)c1Cl,3.86%
22,CCCN1CCCC2(CCN(S(=O)(=O)c3cc(C)nn3CC)C2)C1=O (stereo not given),57.75%
23,CCn1nc(C)c(CNC(=O)c2nnc3ccc(OC)cc3n2)c1C,33.58%
24,COCC(=O)NC(C)Cc1cccc(Cl)c1 (stereo not given),-20.82%
25,CCN(Cc1cc(F)c(OC)c(Cl)c1)Cc1nc(COC)no1,-20.98%
26,CC(C)CN1CC[C@H](c2nnc(COc3ccc(F)cc3)o2)C1,10.65%
27,O=C(O)c1cc2n(n1)CCCN(C(=O)CCc1c[nH]c3ccccc13)C2,6.72%
28,Cc1ccc(-c2noc([C@H](N)CC(C)C)n2)nn1,24.55%
29,Cc1[nH]c2c(C)ccc(C)c2c1CC(=O)NCCNc1cccnc1,64.92%
30,CN(Cc1noc(C2CC2)n1)C1CCN(CCc2cnn(C)c2)C1 (stereo not given),64.87%
